Data reported in PubChem BioAssay (NCI).
This is part of a sample that, as a whole, favours compounds with a hit. Of some 83,000 tested, about 20% had one in any assay.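 The endpoint reported here, percent growth, reads 100 for growth as untreated, 0 for no net growth and -100 for all cells dead.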 Unmarked numbers belong to inactive results. Activity calls are given as the source filed them.

Each compound was assayed on SK-MEL-28 melanoma (assay: NCI-60 one-dose screen, 48 h (100 = growth as untreated, 0 = no growth, -100 = all killed)). Conditions: 10 µM.
Description: Growth inhibition of the SK-MEL-28 human tumor cell line is measured as a screen for anti-cancer activity. Cells are grown in 96 well plates and exposed to the test compound for 48 hours. Compounds are tested at a single concentration, which is 10^-5 M for most compounds. The reported endpoint is percent growth (GI% or GIPRCNT), where numbers from 0 - 100% represent growth inhibition, and numbers from -100% - 0 represent cell death. For example, a value of 40 represents 60% growth inhibition. A value of 0 means no net growth occurred over the course of the experiment. A value of -40 indicates 40% of cells at the beginning of the experiment died by the end of the experiment. A value of -100 means all cells are dead at the end of the experiment.
NCI-60 Human Tumor Cell Lines Screen was performed using the standard one-dose NCI protocol, which is described in more detail at https://dtp.cancer.gov/discovery_development/nci-60/default.htm.
Compounds with GIPRCNT values below 10 were considered active. Activity score was based on GIPRCNT using the following formula: […]
Score is 0 for GIPRCNT values of 100 or above, 50 for GIPRCNT values of 0, and 100 for GIPRCNT values of -100.
C=CC[Se]C(=O)c1cncc(C(=O)[Se]CC=C)c1 was tested, and the growth was -39% (active).
With C#CC[Se]C(=O)c1ccc2n[se]nc2c1 the growth was 79.4%.
For CC(C)C[C@H](NC(=O)CNC(=O)C[C@H]1O[C@@H]2OC3(C)CC[C@H]4[C@H](C)CC[C@@H]([C@H]1C)[C@@]24OO3)B(O)O, the growth was -38.5% (active).
O=C(/C=C/c1ccco1)c1nc2ccccc2n1Cc1ccc(Br)cc1 showed a growth of 56.2%.
In the case of CC[C@]12C=CCN3CC[C@@]4(c5ccc(OC)cc5N(C)[C@H]4[C@@](O)(C(=O)OC)[C@@H]1OC(=O)CCC[P+](C1CCCCC1)(C1CCCCC1)C1CCCCC1)[C@@H]32, the growth is reported as -85.9% (active).
In the case of O=C(/C=C/c1ccccc1)c1nc2ccccc2n1Cc1ccc(F)cc1, the growth is reported as -26.4% (active).
Work on C[C@H]1[C@H](OC(=O)CCC(=O)N(CCCc2cn(-c3ccc(C#N)cc3)nn2)CCNc2ccnc3cc(Cl)ccc23)O[C@@H]2OC3(C)CC[C@H]4[C@H](C)CC[C@@H]1[C@@]24OO3 yielded a growth of 59.5%.
For CCOP(=O)(OCC)C(NC(C)=O)C(=O)SCCN (stereo not given), the growth was 108%.
COC(=O)CCn1c(-c2ccc(-n3cc(-c4ccc(O[C@H]5O[C@@H]6OC7(C)CC[C@H]8[C@H](C)CC[C@@H]([C@H]5C)[C@@]68OO7)cc4)nn3)cc2)nc2ccccc21 was tested, and the growth was 28.6%.
O=C(/C=C/c1ccc(F)cc1)c1nc2ccccc2n1Cc1ccc(F)cc1 was tested, and the growth was -15.8% (active).
For CCOP(=O)(CC(F)(F)C(F)(F)F)OCC, the growth was -47.1% (active).
In the case of O=C([Se]C1C=CCCC1)c1ccc(C(=O)[Se]C2C=CCCC2)s1 (stereo not given), the growth is reported as -79.4% (active).
With COc1cc(OC)c(S(=O)(=O)N(CCCl)CCCl)cc1C(=O)/C=C/c1cc(OC)c(OC)c(OC)c1 the growth was -68.5% (active).
With CC1=C(CCC=O)C2=C(C)C3(CC3)[C@@](C)(O)C(=O)C2=C1 the growth was -99.3% (active).
O=C(NC([Se])=NC1CCCCC1)c1ccccc1 showed a growth of 33.3%.
CC12OOC(C)(OO1)C2CCC(=O)OCCNc1ccnc2cc(Cl)ccc12 (stereo not given) was tested, and the growth was 93%.
CN(C)CCc1cn(C2CCC2)c2cccc(O)c12 was tested, and the growth was 3.47% (active).
For O=C(/C=C/c1ccco1)c1nc2ccccc2n1Cc1ccc(F)cc1, the growth was 81.8%.
In the case of O=C(/C=C/c1ccc(Cl)cc1Cl)c1nc2ccccc2n1Cc1ccc(Br)cc1, the growth is reported as 89.5%.
COCCOCCOCCOc1ccc(-n2cc(-c3ccc(O[C@H]4O[C@@H]5OC6(C)CC[C@H]7[C@H](C)CC[C@@H]([C@H]4C)[C@@]57OO6)cc3)nn2)cc1 gave a growth of 44.6%.
In the case of CC1=C(COCCOC(=O)c2ccc(S(=O)(=O)F)cc2)C2=C(C)C3(CC3)[C@@](C)(O)C(=O)C2=C1, the growth is reported as -63.6% (active).
For O=C(/C=C/c1cccc(Br)c1)c1nc2ccccc2n1Cc1ccc(Br)cc1, the growth was -53.4% (active).
With CC[C@]12C=CCN3CC[C@@]4(c5ccc(OC)cc5N(C)[C@H]4[C@@](O)(C(=O)OC)[C@@H]1OC(=O)CCC[P+](c1ccc(F)cc1)(c1ccc(F)cc1)c1ccc(F)cc1)[C@@H]32 the growth was -24.1% (active).
In the case of CC[C@]12C=CCN3CC[C@@]4(c5ccc(OC)cc5N(C)[C@H]4[C@@](O)(C(=O)OC)[C@@H]1OC(=O)CCCC[P+](c1ccc(C)cc1)(c1ccc(C)cc1)c1ccc(C)cc1)[C@@H]32, the growth is reported as -97.8% (active).
With CC(C)N=C([Se])NC(=O)c1cccs1 the growth was 60.2%.
Work on COc1ccc(/C=C/C(=O)c2nc3ccccc3n2Cc2ccc(Br)cc2)cc1 yielded a growth of 85.9%.
For COc1ccc(OC)c(/C=C/C(=O)c2nc3ccccc3n2Cc2ccc(F)cc2)c1, the growth was -53% (active).
C[C@H]1[C@H](OC(=O)CCC(=O)N(CCCc2cn(-c3ccc([N+](=O)[O-])cc3)nn2)CCNc2ccnc3cc(Cl)ccc23)O[C@@H]2OC3(C)CC[C@H]4[C@H](C)CC[C@@H]1[C@@]24OO3 was tested, and the growth was 50.7%.
With COC(=O)C[C@](O)(CCCC(C)C)C(=O)O[C@H]1C(OC)=C[C@@]23CCCN2CCc2cc4c(cc2[C@@H]13)OCO4 the growth was -24.3% (active).
With CC12OOC(C)(OO1)C2CCC(=O)NCCNc1ccnc2cc(Cl)ccc12 (stereo not given) the growth was 104%.
In the case of N#C[Se]CC(=O)Nc1cccc(C(F)(F)F)c1, the growth is reported as -63.2% (active).
In the case of COc1cc2cc(C(=O)N3C[C@@H](CCl)c4c3cc(OC(=O)N3CCN(C(=O)CCC(=O)N5CCN(C)CC5)[C@@H]5CSSC[C@@H]53)c3ccccc43)[nH]c2c(OC)c1OC, the growth is reported as -94.4% (active).
In the case of COC(=O)c1ccc(-n2cc(CCCN(CCNc3ccnc4cc(Cl)ccc34)C(=O)CCC(=O)O[C@@H]3O[C@@H]4OC5(C)CC[C@H]6[C@H](C)CC[C@@H]([C@H]3C)[C@@]46OO5)nn2)cc1, the growth is reported as 16.3%.
O=C(/C=C/c1ccc(Br)cc1)c1nc2ccccc2n1Cc1ccc(Br)cc1 was tested, and the growth was -43.9% (active).
For O=C(NC([Se])=NC1CCCCC1)c1ccc2c(c1)OCO2, the growth was 51.6%.
CC12OOC(C)(OO1)C2CCC(=O)NCCCNc1ccnc2cc(Cl)ccc12 (stereo not given) gave a growth of 72%.
For O=C(/C=C/c1ccc(Cl)cc1)c1nc2ccccc2n1Cc1ccc(F)cc1, the growth was 38.9%.
With COCCOCCOCCOc1ccc(-n2cc(CCCN(CCNc3ccnc4cc(Cl)ccc34)C(=O)CCC(=O)O[C@@H]3O[C@@H]4OC5(C)CC[C@H]6[C@H](C)CC[C@@H]([C@H]3C)[C@@]46OO5)nn2)cc1 the growth was 53.1%.
For CC1=C(CCC=NNC(N)=O)C2=C(C)C3(CC3)[C@@](C)(O)C(=O)C2=C1, the growth was -79.8% (active).
In the case of COc1cc2cc(C(=O)N3C[C@@H](CCl)c4c3cc(OC(=O)N3CCN(C)[C@@H]5CSSC[C@H]53)c3ccccc43)[nH]c2c(OC)c1OC, the growth is reported as -94.8% (active).
